# Compounds with a hit are over-represented: about 2.9% of the library has one in this group of screens.
# GLP1R inv ag = inverse agonists of human GLP-1 receptor; 1.6% of 410,000 active; P43220; Potency, µM (highest dose often 38.3 µM), inactives show at the top dose activity change, negative = inhibition, usual class: inhibitors; HEK293 GLP-1R CRE-luciferase, luminescence, 24 h; GLP-1R form is constitutively active; AID 624417; also: potency is read from the fitted curve at half-maximal effect; % is scaled to controls: 0 for no effect and ±100 for the full control effect; nearly all actives have a fitted effect of over 55% in size
# Target sequence (P43220 whole entry, looked up): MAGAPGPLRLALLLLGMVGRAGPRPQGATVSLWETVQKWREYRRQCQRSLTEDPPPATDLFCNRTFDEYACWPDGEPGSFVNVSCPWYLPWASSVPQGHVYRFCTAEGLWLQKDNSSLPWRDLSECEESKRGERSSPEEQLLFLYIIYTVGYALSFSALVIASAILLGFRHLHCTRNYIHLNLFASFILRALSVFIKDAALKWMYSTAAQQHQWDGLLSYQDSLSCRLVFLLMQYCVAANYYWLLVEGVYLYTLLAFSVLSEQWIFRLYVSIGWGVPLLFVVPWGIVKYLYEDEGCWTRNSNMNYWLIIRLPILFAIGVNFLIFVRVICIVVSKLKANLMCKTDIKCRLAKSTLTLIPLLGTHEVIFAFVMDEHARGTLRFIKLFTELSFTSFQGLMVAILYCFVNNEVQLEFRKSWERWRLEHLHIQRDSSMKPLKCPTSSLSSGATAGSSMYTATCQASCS
#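 Inverse agonists were sought by their lowering of basal cAMP reporter luciferase output in HEK293 cells stably carrying constitutively active human GLP-1R, after 24 h compound treatment.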
# GLP1R ag = activates the human GLP-1 receptor. P43220. HEK293 GLP-1R CRE-luciferase, luminescence, 4-6 h; cells express a hypersensitive GLP-1R form. Potency, µM (titrated, usually from 45.6 µM), for inactives: at the highest dose activation, most hits filed as activators. 0.007% of 380,000 active. AID 624172; also: potency is read from the fitted curve at half-maximal effect; % of control where 0% means no effect
# ClpP mod = qHTS Assay for Activators of ClpP; ATP-dependent Clp protease proteolytic subunit (Bacillus subtilis (strain 168)), P80244; AID 651965, 2013; 1.9% of 340,000 active; purified B. subtilis ClpP, FRET peptide cleavage, 20 min; Potency, µM (top dose mostly 57.5 µM), inactives show top-dose activity change, negative = active; active = well fitted falling curve with a large enough effect; inconclusive = small, poorly fitted or top-dose-only effect; inactive = no such curve, though single readings can be large or run the other way; also: potency is read from the fitted curve at half-maximal effect; the source files actives as falling curves though it sought activators and does not explain the sign; nearly all actives have a fitted effect of over 65% in size
# Target sequence (P80244 whole entry, looked up): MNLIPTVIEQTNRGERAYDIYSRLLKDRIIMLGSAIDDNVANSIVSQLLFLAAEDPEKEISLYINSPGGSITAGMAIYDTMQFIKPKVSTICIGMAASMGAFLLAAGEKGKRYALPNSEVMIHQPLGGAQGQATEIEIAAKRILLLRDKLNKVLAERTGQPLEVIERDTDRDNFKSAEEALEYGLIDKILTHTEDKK
#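 FRET quenching reversal measured ClpP activation: 10 microg/mL B. subtilis ClpP at pH 8 with the FRET-FV decapeptide, read at 430 nm after 320 nm excitation. The 20-min minus 0-min signal was scaled between DMSO/no-enzyme wells and ADEP (5.8 microM final).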
# LDHA block = LDHA (human) enzyme inhibition; 0.15% of 480,000 active; P00338; activity change, % (values are at about 110 or 230 µM); purified LDHA, NADH/diaphorase-resazurin fluorescence; hits give low values; in the data active = activity change below about -30%; inconclusive = mostly about -25% to -30%;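 also: plate controls were DMSO wells for no effect and wells without enzyme for full effect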
#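 Resorufin fluorescence (ex540/em590), read at 0 and 20 min after diaphorase/resazurin addition, reports the NADH left after a 5 min room-temperature reaction of 2 nM human LDH5 with 0.06 mM NADH and 0.2 mM pyruvate.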
# HEK293 tox = cytotoxicity counter-screen for GLP-1 receptor inverse agonists; HEK293 cAMP-luciferase reporter cells, luminescence, 24 h; Potency, µM (top dose mostly 38.3 µM), inactives show at the top dose activity change, negative = inhibition, most hits filed as inhibitors; 0.13% of 410,000 active;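 also: loss of luciferase light is scored as toxicity; potency is read from the fitted curve at half-maximal effect; % is scaled to controls: 0 for no effect and ±100 for the full control effect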
#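 1536-well qHTS counterscreen of the MLSMR; 200 cells/uL, 12 h pre-incubation, 23 nL cpd, 24 h at 37 deg C 5% CO2, luciferase detection reagent, 12 min RT, luminescence. Inhibition = undesired.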
# p53 reactivation = restores transcriptional activity of mutant p53; H1299 p53-A138V BP100-luciferase reporter, luminescence, 24 h; Potency, µM (highest dose often 92.2 µM), inactives show at the highest dose activity change, positive = activation, actives largely listed as activators; 0.063% of 320,000 active; AID 504706; also: potency is read from the fitted curve at half-maximal effect; % of control where 0% means no effect; nearly all actives have a fitted effect of over 45% in size
#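 p53-null H1299 cells stably carrying temperature-sensitive p53-A138V and a BP100-luciferase reporter were pinned with compounds (4-point, 1:5 series) and held 24 hrs at 37 deg C. Luminescence was read 10 min after detection reagent.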
# ClpP validation = inhibits B. subtilis ClpP protease, hit validation; purified B. subtilis ClpP, FRET-FV substrate cleavage, 20 min; 40% of 470 active; shares compounds with ClpP mod; AID 743245; Potency, µM (titrated, usually from 57.5 µM), inactives show at the top dose activity change, negative = inhibition, hits mostly inhibitors; also: potency is read from the fitted curve at half-maximal effect; % is scaled to controls: 0 for no effect and ±100 for the full control effect; nearly all actives have a fitted effect of over 70% in size
# An asterisk follows results filed as active; ? = inconclusive; · = not tested or not shown; [ ] = remark or other dose. Unless noted, calls follow the shape of the dose curve; as a rule, active = well fitted curve in the direction sought with a large enough effect; inconclusive = small, poorly fitted or top-dose-only effect, or another doubt; inactive = no such curve, though single readings can be large; an effect the other way counts as inactive or inconclusive.
SMILES,GLP1R inv ag,GLP1R ag,ClpP mod,LDHA block,HEK293 tox,p53 reactivation,ClpP validation
O=C(Nc1ccccc1OC(F)F)c1oc2ccccc2c1COc1ccccc1,9%,-2%,289%,-3,60%,-4%,19µM*
O=C(CNc1cccc(S(=O)(=O)N2CCCC2)c1)Nc1cccc(Br)c1,?,0%,-1%,-1,0%,0%,·
CC1Cc2ccccc2N1c1nc(C2CC2)nc2c1nnn2Cc1ccccc1 (configuration not stated),?,1%,7.1µM*,-1,13%,-5%,27µM*
COc1ccc(S(=O)(=O)N2CCCC2C(=O)Nc2nc3c(s2)CCCC3)cc1 (configuration not stated),?,-8%,6.3µM*,-1,-1%,1%,0%
COc1ccc(-c2nc3ccccc3s2)cc1NC(=O)c1cccc(F)c1,7%,·,74%,-8,-4%,·,?
O=C(Cn1c(SCCOc2ccc(Cl)cc2)nc2ccccc21)N1CCCCC1,?,·,1%,-3,-11%,·,·
Cc1ccc(-c2cc3nc(-c4ccccc4)cc(N4CCOCC4)n3n2)cc1,-18%,7%,8.9µM*,-6,48%,8%,34µM*
c1ccc(-c2ccc(-c3csnn3)cc2)cc1,13%,-8%,88%,-8,11%,16%,-1%
Cc1cc2ccccc2nc1Br,-9%,0%,-1%,-1,2%[1.53 µM],6%,·
CCc1ccc(NC(=O)c2sc3nc(C)cc(C)c3c2NC(=O)c2ccccc2OC)cc1,14%,-3%,41%,1,-3%,·,24µM*
CCOC(=O)N1CCC(Nc2nc3ccccc3n3nnnc23)CC1,0%,3%,25µM*,-1,4%,6%,19µM*
Cc1ccc(C)c(NC(=O)C(OC(=O)c2cnc(C)cn2)c2ccccc2)c1 (configuration not stated),12%,-19%,92%,-3,25%,1%,0%
c1cc(-c2noc(CSc3nnnn3C3CCCCC3)n2)cs1,·,·,·,3,·,·,·
Cc1cccc(C)c1NC(=O)C(c1ccc(-c2ccccc2)cc1)n1c(=O)c(-c2cc3ccccc3[nH]2)nc2ccccc21 (configuration not stated),?,·,40%,-3,331%,·,11%
COc1cccc(-c2csc(N3CCN(C(=S)Nc4ccccc4Cl)CC3)n2)c1,?,1%,-4%,-2,7%,5%,·
CCOc1ccc2c(c1)C(C)=CC(C)(C)N2,1%,10%,4%,-5,-4%,4%,·
CC(C)c1ccc(NC(=O)c2cc(Br)ccc2Br)cc1,-24%,5%,-1%,-7,7%,6%,·
CC1CN(C(=O)Nc2ccc3c(c2)OCCO3)CC(C)O1 (configuration not stated),5%,0%,3.5µM*,-7,1%,30%,-1%
CCN(CC)C(=O)c1c2c(nc3ccccc13)-c1ccccc1CC2,?,4%,8.9µM*,-1,-10%,-5%,22µM*
CC(C)[C@H](NC(=O)C1CC(=O)N(c2ccc(F)cc2)C1)C(=O)N1CCCCC1 (some centres not stated),-19%,-5%,0%,-11,-11%,21%,·
O=C(Nc1cccc(Cl)c1)C1CCCN(c2ncnc3nc[nH]c23)C1 (configuration not stated),·,·,·,6,·,·,·
Cn1c(N)c(C(=O)COC(=O)C(Cc2ccccc2)NC(=O)c2ccccc2)c(=O)n(C)c1=O (configuration not stated),6%,14%,0%,-3,10%,-3%,·
COc1ccc(NS(=O)(=O)c2ccc(NC(=O)C3CC3)cc2)cc1,-7%,1%,0%,-3,-2%,-17%,·
Cc1cc(NC(=O)c2cc(-c3ccccn3)nc3ccccc23)no1,0%,0%,-7%,-1,5%,-5%,·
Cc1ccc(Nc2c(-c3ccc(Br)o3)nc3ccccn23)cc1,-20%,·,8.9µM*,0,2%,·,?
SMILES,GLP1R inv ag,GLP1R ag,ClpP mod,LDHA block,HEK293 tox,p53 reactivation,ClpP validation
COc1ccc(C2C(C#N)=C(C)NC3=C2C(=O)CC(C)(C)C3)cc1 (configuration not stated),-5%,4%,28µM*,-8,59%,-3%,·
COc1ccccc1N1CCN(C(=O)c2ccc3c(=O)n4c(nc3c2)CCCCC4)CC1,-2%,9%,2%,-2,-4%,2%,·
CCOC(=O)c1c(NC=C(C#N)C#N)sc(C)c1CC,·,·,·,3,·,·,·
COc1ccc(-c2c(C)nn3c(Cl)c(C)c(C)nc23)cc1,19%,?,-2%,-9,11%,·,·
Nc1nc2nc(-c3ccc(OCc4ccccc4)cc3)cc(C(F)(F)F)n2n1,56%,-1%,7.1µM*,-5,62%,2%,17µM*
c1ccc(Oc2cc(-n3cncn3)ncn2)cc1,21%,0%,2.8µM*,-4,-5%[1.53 µM],?,0%
CNC(=O)CN(c1cc([N+](=O)[O-])ccc1OC)S(C)(=O)=O,9%,4%,-3%,-4,80%,7%,·
Cc1ccccc1NC(=S)Nc1cccc2cnccc12,10%,0%,·,25,5%,5%,·
O=C(Nc1cccc(Cl)c1Cl)c1cc(S(=O)(=O)NCc2ccc3c(c2)OCO3)ccc1F,-21%,·,56%,-3,0%,·,?
O=S(=O)(Cc1ccc(Cl)cc1)c1ccccc1-c1nnc(-c2ccc(Cl)cc2)o1,3%,9%,64%,-1,-3%,-3%,27µM*
CC(C)(C)SCCNS(=O)(=O)c1ccc(F)cc1,-8%,-3%,1%,4,5%,5%,·
Cc1ccc(S(=O)(=O)N2CCN(C(=O)CN3CCCSc4ccccc43)CC2)cc1,?,0%,40%,-6,12%,1%,-3%
COc1ccc(-c2cc3nc(-c4ccccc4)cc(N4CCC5(CC4)OCCO5)n3n2)cc1,-3%,-1%,7.1µM*,-5,22%,-7%,4.9µM*
CCCOc1ccc(CNC(=O)C(C)n2nc(C)n3c(cc4occc43)c2=O)cc1 (configuration not stated),-14%,·,-8%,-13,-20%,·,·
Cc1ccnc(NC(=O)c2ccc(OCc3c(C)noc3C)cc2)c1,0%,6%,106%,-4,-6%,11%,0%
COc1ccc(C(=O)Nc2nnc(-c3cccs3)s2)cc1,10%,-8%,93%,-6,-15%,31%,17µM*
COC(=O)c1cc(Cl)c(NC(=O)c2cc3ccccc3o2)cc1OC,70%,-12%,37%,-2,-9%,-1%,-26%

# Screening results deposited in PubChem BioAssay by National Center for Advancing Translational Sciences (NCATS).
